Our source for the inhibition values is PubChem BioAssay.

A number with no mark means an inactive call. How the calls were made is not given here.

The target of the test is Pantothenate synthetase (Mycobacterium tuberculosis (strain ATCC 25618 / H37Rv)) (UniProt P9WIL5). In words: Recombinant Mtb pantothenate synthetase (PanC) inhibitors, coupled enzyme, confirmatory (AID 375).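 Further: 0% = full reaction with vehicle and 100% = no enzyme background.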 Particulars: coupled enzyme assay; at 10 µM, hits give high values.
Sequence of Pantothenate synthetase (Mycobacterium tuberculosis (strain ATCC 25618 / H37Rv)) (P9WIL5 whole entry, looked up): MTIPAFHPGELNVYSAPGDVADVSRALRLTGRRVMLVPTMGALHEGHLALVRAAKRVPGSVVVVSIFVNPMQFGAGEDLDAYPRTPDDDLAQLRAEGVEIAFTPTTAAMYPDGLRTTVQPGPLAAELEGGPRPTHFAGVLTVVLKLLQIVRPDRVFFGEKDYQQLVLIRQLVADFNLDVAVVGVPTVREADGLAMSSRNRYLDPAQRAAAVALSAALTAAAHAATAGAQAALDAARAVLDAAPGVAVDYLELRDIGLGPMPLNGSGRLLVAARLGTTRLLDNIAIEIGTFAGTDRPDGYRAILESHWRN
One may read the inhibition as the relative decrease from the control value, in per cent. `CCOC(=O)Cn1c(S(=O)(=O)Cc2ccccc2)nc2ccccc21`: the inhibition was 0%.

As for `Nc1nc(-c2ccc(Cl)cc2)cc(C(F)(F)F)n1`, the inhibition is 0%.

As to `COc1ccccc1-c1nc(C(F)(F)F)c(OC)o1`, the inhibition is 0%.

Regarding `COc1ccccc1NC(=O)c1ccc(COc2ccccc2OC)o1`, the inhibition is 0%.

`CCCn1c(=O)c(C(=O)NCc2ccccn2)c(O)c2ccccc21`: the inhibition was 0%.

With `O=C(CCn1c(=S)[nH]c2cc3c(cc2c1=O)OCO3)N1CCN(C2CCCCC2)CC1`, the inhibition was 0%.

On to `CCOc1ccccc1CNC(=O)CCN1C(=O)COc2ccccc21`, for which the inhibition is 0%.

On to `O=C(Cn1cccc1)N1CCN(C(c2ccccc2)c2ccccc2)CC1`, for which the inhibition is 13%.

On to `Cc1cccc(-n2c(O)c(C=Nc3ccccc3N)c(=O)[nH]c2=O)c1`, for which the inhibition is 0%.

Turning to `COc1ccc(S(=O)(=O)N(CCN2CCOCC2)Cc2cc(OC)ccc2OC)cc1`, the inhibition is 4%.

For the compound `O=C(CSc1nc2ccccc2s1)N1CCOCC1`, the inhibition was 0%.

In the case of `COC(=O)C(C)Sc1nc2c(c(=O)n1-c1ccccc1)SCC2` (stereo not drawn), the inhibition is 0%.

For the compound `Nc1scc(-c2ccncc2)c1Cl`, the inhibition is 7%.

For the compound `CCn1c(SCc2nc(-c3cccs3)no2)nnc1-c1c[nH]c2ccccc12`, the inhibition is 0%.

Turning to `Cc1cccc(C(=O)N2CCC(n3nnc4cc(F)ccc43)CC2)c1`, the inhibition was 0%.

With `C=CCc1cc(OC)ccc1OCC(O)CN1CCN(c2ccc(OC)cc2)CC1` (stereo not drawn), the inhibition was 1%.

With `CSc1nc2ccccc2c(=O)n1N`, the inhibition was 0%.

For the compound `COC(=O)c1ccccc1NC(=O)Nc1cccs1`, the inhibition was 7%.
